USP10 inh – inhibitors of human USP10 deubiquitinase | Ubiquitin carboxyl-terminal hydrolase 10 (Homo sapiens), Q14694 | purified USP10, Ub-rhodamine fluorescence, 60 min | inhibition, % at 20 µM | actives 1.1% (n = 47,000) | AID 1645856, 2021
USP17 inh – inhibitors of human USP17 deubiquitinase | actives 6.5% (n = 47,000) | purified USP17, Ub-rhodamine cleavage fluorescence, 3 h | AID 1645855, 2021 | inhibition, % at 50 µM | Ubiquitin carboxyl-terminal hydrolase 17-like protein 5 (Homo sapiens), A8MUK1
Target sequence (A8MUK1 whole entry, looked up): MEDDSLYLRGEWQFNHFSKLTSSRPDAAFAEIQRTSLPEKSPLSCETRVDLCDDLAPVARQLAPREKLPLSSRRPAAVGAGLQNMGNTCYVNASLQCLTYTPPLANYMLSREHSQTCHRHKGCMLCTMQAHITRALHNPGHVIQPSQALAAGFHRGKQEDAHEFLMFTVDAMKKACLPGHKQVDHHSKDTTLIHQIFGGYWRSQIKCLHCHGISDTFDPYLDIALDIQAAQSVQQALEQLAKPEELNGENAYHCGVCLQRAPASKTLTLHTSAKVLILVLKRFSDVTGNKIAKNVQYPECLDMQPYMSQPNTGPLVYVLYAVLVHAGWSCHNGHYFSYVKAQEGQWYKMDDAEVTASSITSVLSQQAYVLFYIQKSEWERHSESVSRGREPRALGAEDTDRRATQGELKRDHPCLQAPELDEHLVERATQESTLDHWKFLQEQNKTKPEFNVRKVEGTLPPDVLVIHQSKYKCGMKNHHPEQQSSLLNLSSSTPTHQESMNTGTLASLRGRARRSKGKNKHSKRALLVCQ
USP7 block – inhibitors of human USP7 deubiquitinase | Ubiquitin carboxyl-terminal hydrolase 7 (Homo sapiens), Q93009 | purified USP7, Ub-rhodamine cleavage fluorescence | inhibition, % at 20 µM | actives 0.3% (n = 47,000) | AID 1645854, 2021
USP8 block – inhibitors of human USP8 deubiquitinase. purified USP8, Ub-rhodamine cleavage fluorescence, 30 min. Ubiquitin carboxyl-terminal hydrolase 8 (Homo sapiens), P40818. actives 4.2% (n = 47,000). inhibition, % at 20 µM. AID 1645853, 2021
USP30 block – inhibitors of human USP30 deubiquitinase; actives 5.3% (n = 47,000); inhibition, % at 25 µM; purified USP30, Ub-rhodamine cleavage fluorescence; AID 1645860, 2021; Ubiquitin carboxyl-terminal hydrolase 30 (Homo sapiens), Q70CQ3
UCHL1 inh – inhibitors of human UCHL1 deubiquitinase; AID 1645859, 2021; inhibition, % at 20 µM; purified UCHL1, Ub-rhodamine cleavage fluorescence; actives 0.2% (n = 47,000)
Active calls of the source: *; i = inactive. Hits are enriched below; roughly 12% of the tested compounds scored in any of these assays. Rule as the data show it: active = inhibition above about 30%; inactive = the rest.

SMILES	USP10 inh	USP17 inh	USP7 block	USP8 block	USP30 block	UCHL1 inh
COc1c(Cl)ccc2c(=O)c3c(oc12)C1=C2[C@@H](OCO1)[C@@H](OC)c1cc4c(c(O)c1[C@@]2(O)[C@H]3O)C(=O)N(C)[C@H](OC)[C@@H]4O	-8.2	12.4	3.7	-16.7	59.9*	12.0
CC1CCC/C=C/C=C/C(O)CC(O)C/C=C\C=C\C(O)C/C=C/C=C\C(=O)O1 (stereo not drawn)	-4.5	18.8	0.1	-63.0	-77.5	-3.8
Cc1ccc2nc(COC(=O)C(O)(c3ccccc3)c3ccccc3)cc(=O)n2c1	-1.9	-1.8	-14.7	40.1*	-55.9	2.4
COC(=O)[C@@]1(O)c2c(oc3cccc(O)c3c2=O)OC=C(C)[C@H]1O	0.2	3.5	-1.9	-9.6	-8.7	-0.6
NCC1OC(OC2C(N)CC(N)C(O)C2O)C(N)C(O)C1O (stereo not drawn)	1.3	-7.2	5.9	-2.7	-0.1	-1.4
COc1ccccc1C1SCC(=O)Nc2c1c(C)nn2C1CCOC(C)(C)C1 (stereo not drawn)	-0.2	7.2	-1.9	-29.1	0.6	-0.9
COc1c(Cl)ccc2c(=O)c3c(O)c4c5c(c3oc12)OCO[C@H]5[C@@H](OC)c1cc2c(c(O)c1-4)C(=O)N(C)[C@H](OC)[C@@H]2O	2.3	-11.9	2.0	6.1	64.2*	5.8
Cc1ccccc1SCc1nc2ccccc2c(=O)n1-c1cccc(C(F)(F)F)c1	7.2	11.3	-13.8	18.5	10.4	9.3
Cc1nn(C2CCOC(C)(C)C2)c2c1C(c1ccc([N+](=O)[O-])cc1)SCC(=O)N2 (stereo not drawn)	1.1	-20.4	-2.1	-109.6	3.7	-1.2
CC[C@@]1(O)C[C@H](O)c2c(cc3c(c2O)C(=O)c2c(O)cccc2C3=O)[C@H]1C(=O)OC	-9.1	-174.8	-131.7	-321.1	i	-148.3
COC(=O)[C@]1(O)O[C@@]2(C(=O)OC)c3c(oc4cc(C)cc(O)c4c3=O)[C@H]3c4c(oc5cc(C)cc(O)c5c4=O)C[C@H]1[C@H]32	-7.1	53.3*	-21.9	-156.9	-7.9	-21.0
Cc1cc(OCC(=O)NCC(=O)N2CC[C@@]3(O)CCCC[C@H]3C2)c2c3c(c(=O)oc2c1)CCC3	0.0	5.7	-86.3	15.0	26.4	3.8
CCC(CC)n1[nH]c(=O)c2c1NC(=O)CSC2c1ccc2c(c1)OCO2 (stereo not drawn)	5.2	64.8*	9.9	43.4*	15.7	-0.7
N#Cc1ccc(COC(=O)C(O)(c2ccccc2)c2ccccc2)cc1	6.1	17.0	-105.5	5.0	9.6	5.9
CN(C)Cc1c[nH]c2c(OCc3ccccc3)cccc12	-1.1	8.1	-17.0	1.3	34.9*	1.1
CCn1cc(-c2c(C#N)c(N)nc3c2CCCCCC3)c(C)n1	0.0	5.6	2.8	2.5	7.6	3.1
CN=C1NC(=O)[C@H]([C@@H](C)c2c[nH]c3ccccc23)O1	-1.2	-6.7	-0.1	0.3	0.5	-1.1
O=c1c2ccccc2nc(CSc2cccc(Cl)c2Cl)n1-c1ccccc1	21.3	6.3	0.2	30.4*	12.0	-2.4
Cn1c(=O)c2ncnnc2n(C)c1=O	88.9*	95.5*	-68.1	98.2*	82.9*	50.5*
CC(C)N(C)C(=O)C1=NOC2(CCCNC2)C1 (stereo not drawn)	0.5	-17.2	0.0	-131.5	-24.6	-5.5
CC(C)=CCC[C@H](C(=O)O)[C@@H]1CC[C@]2(C)C3=C(CC[C@@]12C)[C@@]1(C)CCC(=O)C(C)(C)C1CC3 (stereo partly drawn)	38.3*	36.3*	5.8	12.6	31.7*	-0.3
CO[C@H]1CC[C@H](O)c2c1oc1c3c4c(c(O)c1c2=O)-c1c(cc2cc(C)n(N)c(=O)c2c1O)C[C@@H]4OCO3	-3.9	27.9	4.3	2.2	-29.4	10.7
CO[C@H](c1ccccc1)[C@@H]1NC(=O)[C@H](C)NC(=O)[C@H](C[C@@H](C)CO)N(C)C(=O)[C@H]([C@H](O)c2cn(C(C)(C)[C@@H]3CO3)c3ccccc23)NC(=O)[C@H]([C@H](C)C=C(C)C)NC(=O)[C@H](CC(C)C)N(C)C(=O)[C@H](C(C)C)NC1=O	2.9	33.0*	12.2	17.0	18.6	6.8

Compound activity (PubChem)
